Measurements taken from the supplement of paper PMC8728848.
Many of the other results were omitted from the sample, so the strongest signals are more common in it than they were.

Tests used:
Experiment in all cases: glycan array binding signal (z-score within array); higher = stronger binding
Conditions in all cases: glycan notation: IUPAC condensed, linker removed
[1] = target: Fuc(a1-2)Gal(b1-3)GalNAc(b1-3)Gal
Outline: (§1)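 Glycan array data came from 3228 arrays in the Consortium for Functional Glycomics database, and only arrays with an available protein sequence were kept. Glycan names were put into IUPAC-condensed notation, and columns mapping to the same glycan were averaged. The binding signal is a within-array Z-score, averaged across arrays of one protein sequence run at different concentrations or buffers and across linkers. A negative Z-score can be read as non-binding.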

[2] = target: Fuc(a1-2)Gal(b1-4)GlcNAc(b1-2)Man(a1-3)[Fuc(a1-2)Gal(b1-4)GlcNAc(b1-2)Man(a1-6)]Man(b1-4)GlcNAc(b1-4)GlcNAc
Outline: as §1

[3] = target: Fuc(a1-2)Gal(b1-4)[Fuc(a1-3)]GlcNAc
Outline: as §1

[4] = target: Fuc(a1-2)[GalNAc(a1-3)]Gal(b1-3)GlcNAc(b1-2)Man(a1-3)[Fuc(a1-2)[GalNAc(a1-3)]Gal(b1-3)GlcNAc(b1-2)Man(a1-6)]Man(b1-4)GlcNAc(b1-4)GlcNAc
Outline: as §1

[5] = target: Fuc(a1-2)[GalNAc(a1-3)]Gal(b1-4)Glc
Outline: as §1

[6] = target: Fuc(a1-3)[Gal(b1-4)]Glc6S
Outline: as §1

[7] = target: Fuc(a1-3)[Gal(b1-4)]GlcNAc(b1-4)Gal(b1-4)[Fuc(a1-3)]GlcNAc(b1-4)Gal(b1-4)[Fuc(a1-3)]GlcNAc
Outline: as §1

[8] = target: Fuc(a1-3)[Gal3S(b1-4)]Glc6S
Outline: as §1

[9] = target: Fuc(a1-3)[Gal3S(b1-4)]GlcNAc
Outline: as §1

[10] = target: Gal(b1-3)GalNAc(a1-3)[Fuc(a1-2)]Gal(b1-4)Glc
Outline: as §1

[11] = target: Gal(b1-3)[Fuc(a1-4)]GlcNAc
Outline: as §1

[12] = target: Gal(b1-3)[Fuc(a1-4)]GlcNAc(b1-2)Man(a1-3)[Gal(b1-3)[Fuc(a1-4)]GlcNAc(b1-2)Man(a1-6)]Man(b1-4)GlcNAc(b1-4)GlcNAc
Outline: as §1

[13] = target: Gal(b1-4)GlcNAc(b1-3)Gal(b1-3)GlcNAc
Outline: as §1

Gal3S4S(b1-4)GlcNAc = target: Gal3S4S(b1-4)GlcNAc
Outline: as §1

GalNAc(b1-4)GlcNAc = target: GalNAc(b1-4)GlcNAc
Outline: as §1

[14] = target: GlcNAc(a1-4)Gal(b1-3)GlcNAc
Outline: as §1

[15] = target: GlcNAc(a1-4)Gal(b1-4)GalNAc
Outline: as §1

[16] = target: GlcNAc(a1-4)Gal(b1-4)GlcNAc(b1-3)Gal(b1-4)Glc
Outline: as §1

[17] = target: GlcNAc(a1-4)Gal(b1-4)GlcNAc(b1-3)Gal(b1-4)[Fuc(a1-3)]GlcNAc(b1-3)Gal(b1-4)[Fuc(a1-3)]GlcNAc
Outline: as §1

GlcNAc(b1-4)GlcNAc = target: GlcNAc(b1-4)GlcNAc
Outline: as §1

[18] = target: Man(a1-2)Man(a1-2)Man(a1-6)[Man(a1-3)]Man
Outline: as §1

[19] = target: Man(a1-2)Man(a1-3)[Man(a1-2)Man(a1-6)]Man
Outline: as §1

[20] = target: Man(a1-2)Man(a1-3)[Man(a1-2)Man(a1-6)]Man(a1-6)[Man(a1-2)Man(a1-2)Man(a1-3)]Man
Outline: as §1

[21] = target: Neu5Ac(a2-3)Gal(b1-4)GlcNAc(b1-2)Man(a1-3)[Neu5Ac(a2-6)Gal(b1-4)GlcNAc(b1-2)Man(a1-6)]Man(b1-4)GlcNAc(b1-4)GlcNAc
Outline: as §1

[22] = target: Neu5Ac(a2-3)Gal(b1-4)GlcNAc(b1-6)[Neu5Ac(a2-3)Gal(b1-3)]GalNAc
Outline: as §1

[23] = target: Neu5Ac(a2-3)Gal(b1-4)[Fuc(a1-3)]GlcNAc(b1-3)Gal
Outline: as §1

[24] = target: Neu5Ac(a2-3)Gal(b1-4)[Fuc(a1-3)]GlcNAc(b1-3)Gal(b1-4)GlcNAc
Outline: as §1

[25] = target: Neu5Ac(a2-3)GalNAc(b1-4)GlcNAc
Outline: as §1

[26] = target: Neu5Ac(a2-3)[GalNAc(b1-4)]Gal(b1-4)Glc
Outline: as §1

Neu5Ac(a2-6)Gal(b1-4)Glc = target: Neu5Ac(a2-6)Gal(b1-4)Glc
Outline: as §1

[27] = target: Neu5Ac(a2-6)Gal(b1-4)GlcNAc(b1-2)Man(a1-3)Man(b1-4)GlcNAc(b1-4)GlcNAc
Outline: as §1

[28] = target: Neu5Ac(a2-6)Gal(b1-4)GlcNAc(b1-2)Man(a1-3)[GlcNAc(b1-2)Man(a1-6)]Man(b1-4)GlcNAc(b1-4)GlcNAc
Outline: as §1

B1: Neuropilin-2 (Homo sapiens), O60462 (protein)
chain: MDMFPLTWVFLALYFSRHQVRGQPDPPCGGRLNSKDAGYITSPGYPQDYPSHQNCEWIVYAPEPNQKIVLNFNPHFEIEKHDCKYDFIEIRDGDSESADLLGKHCGNIAPPTIISSGSMLYIKFTSDYARQGAGFSLRYEIFKTGSEDCSKNFTSPNGTIESPGFPEKYPHNLDCTFTILAKPKMEIILQFLIFDLEHDPLQVGEGDCKYDWLDIWDGIPHVGPLIGKYCGTKTPSELRSSTGILSLTFHTDMAVAKDGFSARYYLVHQEPLENFQCNVPLGMESGRIANEQISASSTYSDGRWTPQQSRLHGDDNGWTPNLDSNKEYLQVDLRFLTMLTAIATQGAISRETQNGYYVKSYKLEVSTNGEDWMVYRHGKNHKVFQANNDATEVVLNKLHAPLLTRFVRIRPQTWHSGIALRLELFGCRVTDAPCSNMLGMLSGLIADSQISASSTQEYLWSPSAARLVSSRSGWFPRIPQAQPGEEWLQVDLGTPKTVKGVIIQGARGGDSITAVEARAFVRKFKVSYSLNGKDWEYIQDPRTQQPKLFEGNMHYDTPDIRRFDPIPAQYVRVYPERWSPAGIGMRLEVLGCDWTDSKPTVETLGPTVKSEETTTPYPTEEEATECGENCSFEDDKDLQLPSGFNCNFDFLEEPCGWMYDHAKWLRTTWASSSSPNDRTFPDDRNFLRLQSDSQREGQYARLISPPVHLPRSPVCMEFQYQATGGRGVALQVVREASQESKLLWVIREDQGGEWKHGRIILPSYDMEYQIVFEGVIGKGRSGEIAIDDIRISTDVPLENCMEPISAFAGENFKVDIPEIHEREGYEDEIDDEYEVDWSNSSSATSGSGAPSTDKEKSWLYTLDPILITIIAMSSLGVLLGATCAGLLLYCTCSYSGLSSRSCTTLENYNFELYDGLKHKVKMNHQKCCSEA
glycan array binding signal (z-score) [1]: 1.26 | glycan array binding signal (z-score) [2]: 3.21 | glycan array binding signal (z-score) [3]: 0.117 | glycan array binding signal (z-score) [4]: -0.324 | glycan array binding signal (z-score) [5]: -0.637 | glycan array binding signal (z-score) [6]: 0.81 | glycan array binding signal (z-score) [7]: -0.508 | glycan array binding signal (z-score) [8]: 6.67 | glycan array binding signal (z-score) [9]: 0.282 | glycan array binding signal (z-score) [10]: -0.835 | glycan array binding signal (z-score) [11]: 0.255 | glycan array binding signal (z-score) [12]: 5.64 | glycan array binding signal (z-score) [13]: -0.249 | glycan array binding signal (z-score) (Gal3S4S(b1-4)GlcNAc): -0.032 | glycan array binding signal (z-score) (GalNAc(b1-4)GlcNAc): -0.284 | glycan array binding signal (z-score) [14]: 1.66 | glycan array binding signal (z-score) [15]: 6.59 | glycan array binding signal (z-score) [16]: 1.04 | glycan array binding signal (z-score) [17]: 10.4 | glycan array binding signal (z-score) (GlcNAc(b1-4)GlcNAc): -0.129 | glycan array binding signal (z-score) [18]: -0.323 | glycan array binding signal (z-score) [19]: -0.496 | glycan array binding signal (z-score) [20]: -0.552 | glycan array binding signal (z-score) [21]: -0.501 | glycan array binding signal (z-score) [22]: -0.664 | glycan array binding signal (z-score) [23]: -0.587 | glycan array binding signal (z-score) [24]: 3.79 | glycan array binding signal (z-score) [25]: 0.369 | glycan array binding signal (z-score) [26]: -0.339 | glycan array binding signal (z-score) (Neu5Ac(a2-6)Gal(b1-4)Glc): 0.038 | glycan array binding signal (z-score) [27]: -0.201 | glycan array binding signal (z-score) [28]: -0.609
